Results: PubChem BioAssay (Tox21)
Results filed as inconclusive are left out. Calls of active or inactive are those of the source. Unless noted, calls follow the shape of the full dose curve.

Columns and labels:
[1] = qHTS assay to identify small molecule agonists of the vitamin D receptor (VDR) signaling pathway - cell viability counter screen (AID 743224; active = well fitted curve in the direction sought with a large enough effect in the repeat runs; an effect the other way counts as inactive or inconclusive; also: series mostly up to about 63 µM; % is scaled to controls: 0 for no effect and ±100 for the full control effect; nearly all actives have a fitted effect of over 50% in size)
Method in brief: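 Cytotoxicity counter screen: VDR-bla cells, 16 h compound exposure at 37C, 5% CO2; CellTiter-Glo luminescence, 30 min RT, same wells as bla read.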

[2] = qHTS assay to identify small molecule antagonists of the vitamin D receptor (VDR) signaling pathway - cell viability counter screen (AID 743225; active = well fitted curve in the direction sought with a large enough effect in the repeat runs; an effect the other way counts as inactive or inconclusive; also: % is scaled to controls: 0 for no effect and ±100 for the full control effect; nearly all actives have a fitted effect of over 50% in size)
Method in brief: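 Cytotoxicity toward the VDR-bla HEK 293T line was scored by ATP-based CellTiter-Glo luminescence, read in the wells already used for the beta-lactamase readout after 16 h compound treatment under 3 nM 1-alpha,25-dihydroxyvitamin D3 stimulation.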

[3] = qHTS assay to identify small molecule agonists of the NFkB signaling pathway (AID 1159509; active = well fitted curve in the direction sought with a large enough effect in the signal ratio in the repeat runs, not every such curve was filed as active; the % refers to the signal ratio; also: series mostly up to about 61 µM; % is scaled to controls: 0 for no effect and ±100 for the full control effect)
Method in brief: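 Pathway activation was measured in ME-180 cells stably expressing beta-lactamase under NF-kB response element control. Substrate cleavage was read as the 460/530 nm emission shift after 5 hr compound incubation.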

[4] = qHTS assay to identify small molecule agonists of the NFkB signaling pathway - cell viability counter screen (AID 1159515); also: series mostly up to about 61 µM; % is scaled to controls: 0 for no effect and ±100 for the full control effect; nearly all actives have a fitted effect of over 55% in size
Method in brief: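 ME-180 NFkB-bla cells, 2,000/well; overnight attach; compound 5 hr, 37 C/5% CO2; LiveBLAzer substrate 1.5 hr RT; then CellTiter-Glo in same wells, 30 min RT, luminescence read.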

[5] = qHTS assay to identify small molecule agonists of the endoplasmic reticulum stress response signaling pathway (AID 1159516; active = well fitted activation curve with a large enough effect in the signal ratio in the repeat runs, not every such curve was filed as active; the % refers to the signal ratio; also: % is scaled to controls: 0 for no effect and ±100 for the full control effect)
Method in brief: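 HeLa ESRE-bla reporter line; cpd 5 h, 37 C/5% CO2; LiveBLAzer B/G FRET substrate 2 h RT; ex 405, em 460/530 nm.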

[6] = qHTS assay to identify small molecule agonists of the endoplasmic reticulum stress response signaling pathway - cell viability counter screen (AID 1159517);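 also: HeLa cells carrying an ER stress response element beta-lactamase reporter; series mostly up to about 61 µM; % is scaled to controls: 0 for no effect and ±100 for the full control effect; nearly all actives have a fitted effect of over 50% in size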
Method in brief: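 In parallel with the ESRE reporter read, cytotoxicity was scored by CellTiter-Glo luminescence (30 min, room temperature) on HeLa ESRE-bla cells dosed for 5 hr.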

[7] = target: Nuclear receptor ROR-gamma (Homo sapiens) (UniProt P51449); assay: qHTS assay to identify small molecule antagonists of the retinoid-related orphan receptor gamma (ROR-gamma) signaling pathway (AID 1159521; active = well fitted curve in the direction sought with a large enough effect in the repeat runs; an effect the other way counts as inactive or inconclusive;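 also: CHO cells with doxycycline inducible ROR-gamma driving an RORE luciferase reporter; top concentration of the series differs between compounds; % is scaled to controls: 0 for no effect and ±100 for the full control effect; nearly all actives have a fitted effect of over 50% in size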)
Method in brief: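 Readout: ONE-Glo luciferase luminescence, 30 min at room temperature. System: Tet-on RORγ CHO, RORE-LUC. Sequence: compound 2 h, doxycycline 1 uM final, 16 h at 37 C.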

[8] = qHTS assay to identify small molecule agonists of the AP-1 signaling pathway - cell viability counter screen (AID 1159525); also: nearly all actives have a fitted effect of over 55% in size
Method in brief: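 Same-well cytotoxicity counter screen of the Tox21 10K library in ME-180 cells. The readout is ATP-dependent luminescence after 5 h compound treatment. Data are normalised to DMSO and tetra n-octyl ammonium bromide controls.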

[9] = qHTS assay to identify small molecule agonists of the AP-1 signaling pathway (AID 1159526); also: % is scaled to controls: 0 for no effect and ±100 for the full control effect
[10] = qHTS assay to identify small molecule antagonists of the retinoid-related orphan receptor gamma (ROR-gamma) signaling pathway - cell viability counter screen (AID 1159520; active = well fitted curve in the direction sought with a large enough effect in the repeat runs; an effect the other way counts as inactive or inconclusive)
Method in brief: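 Tet-on ROR gamma CHO cells were given compounds for 2 hr, then doxycycline hyclate at 1 uM final, and incubated 16 hr at 37 C. Viability was measured as ATP content by CellTiter-Glo luminescence.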

NCCNC(=O)c1ccc(Cl)cn1
inactive: outcome [1] | outcome [2] | outcome [3] | outcome [4] | outcome [5] | outcome [6] | Potency [7] | outcome [8] | Potency [9]

COc1ccc2cc(C=O)ccc2c1
inactive: outcome [1] | outcome [2] | outcome [3] | outcome [4] | outcome [6] | Potency [10] | Potency [7] | outcome [8] | Potency [9]

C1C2OC2C2C1C1CC2C2OC12 (configuration not stated)
inactive: outcome [1] | outcome [3] | outcome [4] | outcome [6] | Potency [10] | Potency [7] | outcome [8] | Potency [9]

O=S(=O)(O)c1ccccc1O
inactive: outcome [1] | outcome [2] | outcome [3] | outcome [4] | outcome [6] | Potency [10] | Potency [7] | outcome [8] | Potency [9]

CCCCCCCCN(C)CCCCCCCC
inactive: outcome [1] | outcome [2] | outcome [3] | outcome [4] | outcome [5] | outcome [6] | Potency [7] | Potency [9]

NC1CCN(c2cccc(Cl)n2)CC1
inactive: outcome [1] | outcome [3] | outcome [4] | outcome [6] | Potency [10] | Potency [7] | outcome [8] | Potency [9]

C/C=C1\C(=O)C[C@H]2[C@@H]3CCC4=CC(=O)CC[C@]4(C)[C@H]3CC[C@]12C
inactive: outcome [1] | outcome [2] | outcome [3] | outcome [4] | outcome [6] | Potency [10] | Potency [7] | Potency [9]

CCCCC=O
inactive: outcome [1] | outcome [2] | outcome [3] | outcome [4] | outcome [5] | outcome [6] | Potency [7] | outcome [8] | Potency [9]

CCOC(=O)[C@H](CCc1ccccc1)N[C@@H](C)C(=O)N1CCC[C@H]1C(=O)O
inactive: outcome [1] | outcome [2] | outcome [3] | outcome [4] | outcome [6] | Potency [10] | Potency [7] | outcome [8] | Potency [9]

CO[Si](OC)(OC)OC
inactive: outcome [1] | outcome [2] | outcome [3] | outcome [4] | outcome [5] | outcome [6] | Potency [7] | outcome [8] | Potency [9]

CCC(=O)c1cccc(Cl)c1
inactive: outcome [1] | outcome [2] | outcome [3] | outcome [4] | outcome [6] | Potency [10] | Potency [7] | outcome [8] | Potency [9]

C=C[Si](OC)(OC)OC
inactive: outcome [1] | outcome [2] | outcome [3] | outcome [4] | outcome [6] | Potency [10] | Potency [7] | outcome [8] | Potency [9]

CC1=CC(=O)CCC1
inactive: outcome [1] | outcome [2] | outcome [3] | outcome [4] | outcome [6] | Potency [10] | Potency [7] | outcome [8] | Potency [9]

CCN(CC)S(=O)(=O)c1ccc(C(=O)O)cc1
inactive: outcome [1] | outcome [3] | outcome [4] | outcome [6] | Potency [10] | Potency [7] | outcome [8] | Potency [9]

C[N+](C)(C)CC[N+]1(C)Cc2c(Cl)c(Cl)c(Cl)c(Cl)c2C1
inactive: outcome [1] | outcome [2] | outcome [3] | outcome [4] | outcome [6] | Potency [10] | Potency [7] | outcome [8] | Potency [9]

CC12CCC(CC1=O)C2(C)C (configuration not stated)
inactive: outcome [1] | outcome [2] | outcome [3] | outcome [4] | outcome [6] | Potency [10] | Potency [7] | outcome [8] | Potency [9]

COc1cc(C(=O)N2CCOCC2)cc(OC)c1OC
inactive: outcome [1] | outcome [2] | outcome [3] | outcome [4] | outcome [5] | outcome [6] | Potency [7] | outcome [8] | Potency [9]

CCCCc1ccc(N)cc1
inactive: outcome [1] | outcome [2] | outcome [3] | outcome [4] | outcome [6] | Potency [10] | Potency [7] | outcome [8] | Potency [9]

CCC(C)OC(=O)N1CCCCC1CCO (configuration not stated)
inactive: outcome [1] | outcome [2] | outcome [3] | outcome [4] | outcome [5] | outcome [6] | Potency [7] | outcome [8] | Potency [9]

NS(=O)(=O)c1cc2c(cc1Cl)NC(CSCc1ccccc1)=NS2(=O)=O
inactive: outcome [1] | outcome [2] | outcome [3] | outcome [4] | outcome [5] | outcome [6] | Potency [7] | Potency [9]

CC(C)[N+](C)(C)CC(O)COc1cccc2ccccc12 (configuration not stated)
inactive: outcome [1] | outcome [2] | outcome [3] | outcome [4] | outcome [6] | Potency [10] | Potency [7] | outcome [8] | Potency [9]

CCO[Si](CCCN=C=O)(OCC)OCC
inactive: outcome [1] | outcome [3] | outcome [4] | outcome [6] | Potency [10] | Potency [7] | outcome [8] | Potency [9]

CC(=O)O[C@H](CC(=O)[O-])C[N+](C)(C)C
inactive: outcome [1] | outcome [3] | outcome [4] | outcome [6] | Potency [10] | Potency [7] | Potency [9]

OCCCCCCO
inactive: outcome [1] | outcome [2] | outcome [3] | outcome [4] | outcome [5] | outcome [6] | Potency [7] | Potency [9]

CO[Si](CCCNCCC[Si](OC)(OC)OC)(OC)OC
inactive: outcome [1] | outcome [2] | outcome [3] | outcome [4] | outcome [5] | outcome [6] | Potency [7] | outcome [8] | Potency [9]

COc1cccc(Br)c1
inactive: outcome [1] | outcome [3] | outcome [4] | outcome [6] | Potency [10] | Potency [7] | outcome [8] | Potency [9]

CCCCCCCCCCC1CO1 (configuration not stated)
inactive: outcome [1] | outcome [2] | outcome [3] | outcome [4] | outcome [6] | Potency [10] | Potency [7] | outcome [8] | Potency [9]

C(=C(c1ccccc1)c1ccccc1)c1ccccc1
inactive: outcome [2] | outcome [3] | outcome [4] | outcome [6] | Potency [10] | Potency [7] | outcome [8] | Potency [9]

CCCC(C)CO (configuration not stated)
inactive: outcome [1] | outcome [2] | outcome [3] | outcome [4] | outcome [6] | Potency [10] | Potency [7] | outcome [8] | Potency [9]

Cc1cc(C)c(NC(=O)CN(CC(=O)O)CC(=O)O)c(C)c1Br
inactive: outcome [1] | outcome [2] | outcome [3] | outcome [4] | outcome [5] | outcome [6] | Potency [7] | outcome [8] | Potency [9]

CCCC=O
inactive: outcome [1] | outcome [3] | outcome [5] | outcome [6] | Potency [7] | outcome [8] | Potency [9]

C#CC(C)(O)CC(C)C (configuration not stated)
inactive: outcome [1] | outcome [3] | outcome [6] | Potency [10] | Potency [7] | outcome [8] | Potency [9]

CCn1cc(C(=O)O)c(=O)c2cc(F)c(N3CCN(C)CC3)cc21
inactive: outcome [3] | outcome [5] | outcome [6] | activity, negative = cytotoxicity [10] 0.209% [at 19 µM] | activity change, negative = inhibition [7] -0.847% [at 19 µM] | viability change, negative = cytotoxic [8] 2.53% [at 15.8 µM] | activation [9] 0.51% [at 15.8 µM]

CN(C)CCOC(c1ccc(Cl)cc1)c1ccccn1 (configuration not stated)
inactive: outcome [1] | outcome [2] | outcome [3] | outcome [4] | outcome [6] | Potency [10] | Potency [7] | Potency [9]

O=C(O)/C=C/c1ccc(Cn2ccnc2)cc1
inactive: outcome [1] | outcome [2] | outcome [3] | outcome [5] | outcome [6] | Potency [10] | Potency [7] | outcome [8] | Potency [9]

CCCCCCCCCCCl
inactive: outcome [1] | outcome [2] | outcome [3] | outcome [5] | outcome [6] | Potency [10] | Potency [7] | Potency [9]

OCCN1C[C@H](O)[C@@H](O)[C@H](O)[C@H]1CO
inactive: outcome [1] | outcome [2] | outcome [3] | outcome [5] | outcome [6] | Potency [7] | outcome [8] | Potency [9]

C1=C\CC/C=C\CC/C=C\CC/1
inactive: outcome [1] | outcome [2] | outcome [3] | outcome [5] | outcome [6] | Potency [10] | Potency [7] | outcome [8] | Potency [9]

CCCCCCC(=O)OCC
inactive: outcome [1] | outcome [2] | outcome [4] | outcome [5] | outcome [6] | Potency [10] | Potency [7] | outcome [8] | Potency [9]

CC(C)(C)C(=O)/C=C/c1ccc(Cl)cc1
inactive: outcome [1] | outcome [2] | outcome [3] | outcome [5] | outcome [6] | Potency [10] | Potency [7] | outcome [8] | Potency [9]

CCCCc1ccc2cccc(S(=O)(=O)O)c2c1
inactive: outcome [2] | outcome [3] | outcome [5] | outcome [6] | Potency [10] | Potency [7] | outcome [8] | Potency [9]

CC(C)N1C(=O)c2ccccc2C1=O
inactive: outcome [1] | outcome [2] | outcome [3] | outcome [6] | Potency [7] | outcome [8] | Potency [9]

Cc1nccn1CC1CCc2c(c3ccccc3n2C)C1=O (configuration not stated)
inactive: outcome [1] | outcome [2] | outcome [3] | outcome [5] | outcome [6] | Potency [10] | Potency [7] | outcome [8] | Potency [9]

CCCCCCOC(=O)CC(CC(=O)OCCCCCC)(OC(=O)CCC)C(=O)OCCCCCC
inactive: outcome [4] | outcome [5] | outcome [6] | Potency [10] | Potency [7] | outcome [8] | Potency [9]

OC1OC[C@@H](O)[C@H](O)[C@H]1O (some centres not stated)
inactive: outcome [1] | outcome [2] | outcome [3] | outcome [4] | outcome [6] | Potency [7] | outcome [8] | Potency [9]

C=CCOc1nc(OCC=C)nc(OCC=C)n1
inactive: outcome [1] | outcome [4] | outcome [5] | outcome [6] | Potency [10] | Potency [7] | outcome [8] | Potency [9]

CC(C)(O)c1ccccc1
inactive: outcome [1] | outcome [2] | outcome [3] | outcome [6] | Potency [10] | Potency [7] | outcome [8] | Potency [9]

c1ccc2cnncc2c1
inactive: outcome [1] | outcome [4] | outcome [5] | outcome [6] | Potency [10] | Potency [7] | outcome [8] | Potency [9]

CCCCCC[C@@H](CCC)C(=O)O
inactive: outcome [1] | outcome [2] | outcome [3] | outcome [4] | outcome [6] | Potency [7] | outcome [8] | Potency [9]

CCCCCCCCCCCCCCC
inactive: outcome [1] | outcome [2] | outcome [3] | outcome [5] | outcome [6] | Potency [10] | Potency [7] | outcome [8] | Potency [9]

COC(=O)c1ccc(C(=O)OC)c(C(=O)OC)c1
inactive: outcome [1] | outcome [2] | outcome [3] | outcome [5] | outcome [6] | Potency [10] | Potency [7] | Potency [9]
